# MCF10A rerep – induces DNA re-replication in MCF 10a normal breast cells; MCF 10A DNA re-replication, Hoechst nuclear intensity, 48 h; Potency, µM (doses to about 46.1 µM), for inactives: top-dose activity, positive = re-replication, hits mostly activators; 2.9% of 350,000 active; AID 624296; further: % of control where 0% means no effect; nearly all actives have a fitted effect of over 50% in size
# SW480 rereplic – induces DNA re-replication in SW480 colon adenocarcinoma cells; SW480 DNA re-replication, Hoechst DNA content imaging, 48 h; Potency, µM (highest dose often 46.1 µM), without a hit: top-dose re-replication activation, most hits filed as activators; 1.8% of 340,000 active; AID 624297; further: % of control where 0% means no effect; nearly all actives have a fitted effect of over 55% in size
#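 Readout is total intensity of Hoechst-stained nuclei, excited at 405 nm and collected at 500-530 nm. Compound treatment lasted 48 hr at 37 C in 5% CO2 before staining.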
# HT1080NT lethal – kills 2HG-producing HT-1080-NT fibrosarcoma cells | HT-1080-NT fibrosarcoma viability, CellTiter-Glo ATP luminescence, 48 h | Potency, µM (series often up to 46.1 µM), for the others: at the highest dose activity, negative = less viability, most hits filed as cytotoxic | 1.6% of 360,000 active;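 further: NT is the 2HG producing partner of a matched IDH1 knockdown line; 0% = DMSO-treated cells and -100% = media-only wells without cells; nearly all actives have a fitted effect of over 55% in size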
#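 Viability of the 2HG-overproducing fibrosarcoma line after 48 hours of compound exposure at 37 degrees C was determined by luminescence with CellTiter-Glo, and concentration-effect curves were then fitted and categorized.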
# HT1080 IDH1KD tx – toxicity to HT-1080 IDH1 knockdown cells (counter line) | AID 686971 | Potency, µM (titrated, usually from 46.1 µM), for the others: at the top dose activity, negative = toxicity, actives largely listed as cytotoxic | 2% of 360,000 active | HT-1080 IDH1 knockdown viability, ATP luminescence, 48 h;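 further: 0% = DMSO wells and -100% = cell-free medium wells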
#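 Viability of IDH1-knockdown HT-1080 fibrosarcoma cells was assessed by CellTiter-Glo after 48 h at 37 °C with titrated compound; concentration-effect curves were classified by fit quality and response size.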
# KB-V1 MDR tox – KB-V1 MDR subline cytotoxicity. KB-V1 MDR cells viability, CellTiter-Glo, 72 h. AID 1347076. Potency, µM (highest dose often 46.1 µM), usual class: cytotoxic. 3.4% of 400,000 active; further: on the % scale 0 is the no-effect control and ±100 the full control effect; nearly all actives have a fitted effect of over 60% in size
#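 Following 72 h at 37 degrees C with compound, KB-V1 cell viability was read by CellTiter-Glo luminescence, medium being phenol-red-free DMEM plus 10% FBS; concentration-response parameters came from normalized, curve-fitted qHTS data.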
# KB-3-1 tox – kills parental KB-3-1 adenocarcinoma cells. AID 1347075. Potency, µM (titrated, usually from 46.1 µM), most hits filed as cytotoxic. 1.4% of 400,000 active. KB-3-1 viability, CellTiter-Glo ATP luminescence, 72 h; further: on the % scale 0 is the no-effect control and ±100 the full control effect; nearly all actives have a fitted effect of over 60% in size
#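 Parental KB-3-1 adenocarcinoma cells in phenol-red-free DMEM with 10% FBS were pin-treated with compounds at several concentrations, incubated 72 h at 37 °C, and viability read by CellTiter-Glo luminescence; concentration-effect curves were fitted after normalization.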
# An asterisk follows results filed as active; i = inactive; ? = inconclusive; nt = no result shown; [ ] = remark or other dose. Shown are actives, neighbours in structure and some others; about 7.9% of the full set was active somewhere. The call rests on the fitted dose curve; in most records, active means well fitted curve in the direction sought with a large enough effect; inconclusive means small, poorly fitted or top-dose-only effect, or another doubt; inactive means no such curve, though single readings can be large; an effect the other way counts as inactive or inconclusive. Potency means the concentration at half of the fitted maximal effect.
SMILES,MCF10A rerep,SW480 rereplic,HT1080NT lethal,HT1080 IDH1KD tx,KB-V1 MDR tox,KB-3-1 tox
O=C(Nc1nc(-c2ccc(Cl)s2)cs1)c1ccncc1,2%,-3%,1%,-3%,6.5µM*,?
O=C(CN1CCOCC1)Nc1cccc(C(=O)Nc2cccc(C(F)(F)F)c2)c1,1%,-5%,-8%,-3%,i,i
CC(C)c1ccc2oc(-c3ccc(N)cc3)nc2c1,10%,12%,?,-27%,21µM*,?
Cc1ccccc1NS(=O)(=O)c1nnc(NC(=O)c2ccccc2C)s1,6%,4%,-2%,-6%,?,i
Cc1nnc(SCCn2c(N3CCC(C)CC3)nc3c2c(=O)n(C)c(=O)n3C)s1,14%,-10%,4%,0%,12µM*,?
CCOC(=O)C1(Cc2ccc(OC)cc2)CCN(C(=O)c2cc(C)nn2C)CC1,-5%,?,?,15µM*,i,?
CCn1nc(NC(=O)c2ccncc2)c2cc3cc(C)ccc3nc21,8.2µM*,?,-7%,0%,i,i
CCN(c1ccccc1)S(=O)(=O)c1ccc(OC)c(NC(=O)CCc2nc3ccccc3c(=O)[nH]2)c1,?,12%,-9%,-10%,i,i
COc1ccc(S(=O)(=O)N2CCc3ccccc32)cc1C(=O)N1CCN(C=O)CC1,-1%,-22%,-7%,-6%,i,i
COc1ccc(CN2CCN(c3cc(C)nc4c5c(C)cc(C)nc5nn34)CC2)cc1F,4%,9%,-4%,10%,2.3µM*,i
CCOc1ccccc1N1CCN(C(=O)c2ccc(Cl)c(S(=O)(=O)N3CCCCC3)c2)CC1,?,-5%,-21%,-24%,7.3µM*,i
O=C(N/N=C/c1cc(Cl)cc(Cl)c1O)c1ccncc1,?,?,?,3.7µM*,?,?
Cc1nn(-c2ccccc2)c(C)c1C(=O)Nc1nnc(-c2ccco2)o1,10%,?,-25%,-23%,5.8µM*,?
Cc1cccc(C)c1NC(=O)CN(C)C(=O)C1=COCCO1,-5%,-7%,5%[9.24 µM],-1%,i,i
C/C(CC(=O)Nc1ccc(Cl)c(C(F)(F)F)c1)=N\NC(=O)c1ccccc1O,?,107%,?,?,18µM*,?
Cc1cccc(NC(=S)NC2CCCCCC2)c1C,11%,0%,-1%,-5%,18µM*,i
O=C(Nc1ccncc1)c1ccc(Cl)c(S(=O)(=O)N2CCc3ccccc32)c1,?,-340%,?,?,?,?
COc1cccc(NC(=S)NNC(=O)c2c([N+](=O)[O-])c(C)nn2C)c1,15%,7%,?,7.9µM*,i,i
CCOC(=O)c1ccc(NC(=O)c2ccc3c(c2)c(C)c(C)n3Cc2ccc(F)cc2)cc1,nt,nt,nt,nt,i,i
Cc1ccc(C)c(Cn2c3ccccc3c3cnn(CC(=O)NCCC4=CCCCC4)c(=O)c32)c1,nt,nt,nt,nt,i,i
CC(C)(c1ccccc1)c1ccc(OCCCNCCO)cc1,?,-14%,?,18µM*,?,?
COCCCNC(=S)NNC(=O)Cn1nc(C)c(Br)c1C,1%,-4%,15%,17%,i,i
COc1cccc(COCC(O)CN2CCC(C(N)=O)CC2)c1 (stereo not given),-1%,-1%,-2%,26%,i,i
CCc1ccc(NC(=O)CN2C(=O)c3cccc4cccc2c34)cc1,nt,nt,nt,nt,i,i
